DT40 TDP1 no CPT = qHTS for Inhibitors of human tyrosyl-DNA phosphodiesterase 1 (TDP1): qHTS in cells in absence of CPT | DT40 Tdp1-/- hTDP1 cells, no CPT, ATP luminescence, 48 h | Potency, µM (series often up to 46.2 µM), without a hit: at the top dose activity change, negative = growth inhibition, actives largely listed as inhibitors | actives 15% (n = 420,000) | AID 686978, 2013; also: potency is read from the fitted curve at half-maximal effect; nearly all actives have a fitted effect of over 55% in size
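Stably hTDP1-transfected Tdp1-null chicken DT40 cells were treated with library compounds minus camptothecin and grown for at least 48 hr at 37 °C, after which cellular ATP was quantified by luminescence.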
IL1B secr inh = blocks inflammasome-driven IL-1 beta release. AID 743279. activity change, % at 57.5 µM. THP-1 LPS/ATP IL-1B secretion, AlphaLISA, 16 h; active compounds read low. actives 4.7% (n = 360,000); in the data active = activity change below about -50%; inconclusive = mostly about -30% to -49%
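THP-1 cells pretreated 1 hr with compounds (up to 57.5 uM final), then stimulated with LPS (250 ng/mL final) plus ATP (1.25 mM final); secreted IL-1B measured by AlphaLISA after 16 hr, decreased signal indicating inhibition.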
12-LOX inh = inhibitors of human 12S-lipoxygenase ALOX12. P18054. purified 12hLO, xylenol orange hydroperoxide absorbance. Potency, µM (series often up to 108 µM), for the others: at the top dose activity change, negative = inhibition, most hits filed as inhibitors. actives 1.1% (n = 580,000). AID 1671190; also: potency is read from the fitted curve at half-maximal effect
Target sequence (P18054 whole entry, looked up): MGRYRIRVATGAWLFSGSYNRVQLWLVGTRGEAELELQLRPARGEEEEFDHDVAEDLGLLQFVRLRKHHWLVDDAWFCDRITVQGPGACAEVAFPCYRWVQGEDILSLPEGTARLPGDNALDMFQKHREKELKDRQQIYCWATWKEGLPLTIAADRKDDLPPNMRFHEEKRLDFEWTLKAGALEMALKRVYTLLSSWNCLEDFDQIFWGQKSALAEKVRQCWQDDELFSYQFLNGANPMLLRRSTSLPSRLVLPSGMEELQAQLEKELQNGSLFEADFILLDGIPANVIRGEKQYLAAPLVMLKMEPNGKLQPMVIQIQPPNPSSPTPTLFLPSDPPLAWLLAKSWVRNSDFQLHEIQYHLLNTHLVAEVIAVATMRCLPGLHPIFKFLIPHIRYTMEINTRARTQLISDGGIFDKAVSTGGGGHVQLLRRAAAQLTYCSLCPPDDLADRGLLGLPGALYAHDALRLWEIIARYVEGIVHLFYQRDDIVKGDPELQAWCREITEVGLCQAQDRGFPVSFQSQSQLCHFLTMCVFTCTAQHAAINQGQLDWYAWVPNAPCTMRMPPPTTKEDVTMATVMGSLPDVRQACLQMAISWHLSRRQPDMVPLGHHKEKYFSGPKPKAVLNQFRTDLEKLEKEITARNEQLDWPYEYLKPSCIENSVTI
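Purified human 12hLO at 150 nM in 25 mM Hepes, 0.01% Triton X-100, pH 7.0, preincubated 15 min at room temperature with compound. Reaction started with 40 uM arachidonic acid, 30 min at room temperature. Hydroperoxide measured by Fe-xylenol orange, 573/405 nm absorbance ratio.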
HT1080-NT tox = kills 2HG-producing HT-1080-NT fibrosarcoma cells; Potency, µM (top dose mostly 46.1 µM), for the others: at the highest dose activity, negative = less viability, actives largely listed as cytotoxic; HT-1080-NT fibrosarcoma viability, CellTiter-Glo ATP luminescence, 48 h; actives 1.6% (n = 360,000);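 also: NT is the 2HG producing partner of a matched IDH1 knockdown line; potency is read from the fitted curve at half-maximal effect; 0% = DMSO-treated cells and -100% = media-only wells without cells; nearly all actives have a fitted effect of over 55% in size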
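HT-1080-NT fibrosarcoma cells (2HG-overproducing), 750 cells/well in RPMI with 5% FBS, dosed after 2 h and incubated 48 h at 37C. CellTiter-Glo luminescence normalized to DMSO and no-cell wells; concentration-response curves fitted and classed.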
HT1080 IDH1KD tx = kills HT-1080 cells with IDH1 knockdown. HT-1080 IDH1 knockdown viability, ATP luminescence, 48 h. Potency, µM (top dose mostly 46.1 µM), inactives show top-dose activity, negative = toxicity, actives largely listed as cytotoxic. actives 2% (n = 360,000). AID 686971;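 also: potency is read from the fitted curve at half-maximal effect; 0% = DMSO wells and -100% = cell-free medium wells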
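Cytotoxicity counter-line: IDH1KD HT-1080, 48 h, CellTiter-Glo. Curves classed by r2, magnitude and activity.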
TDP1 cell CPT = DT40-hTDP1 cell growth loss with CPT | chicken DT40 Tdp1-/-;hTDP1 cells + 20 nM CPT, ATP luminescence, 48 h | Potency, µM (highest dose often 46.2 µM), without a hit: at the highest dose activity change, negative = growth inhibition, most hits filed as inhibitors | actives 12% (n = 420,000) | AID 686979; also: potency is read from the fitted curve at half-maximal effect; nearly all actives have a fitted effect of over 55% in size
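Chicken DT40 Tdp1-/- cells complemented with human TDP1, 400 cells/well, exposed to compounds plus 20 nM camptothecin for at least 48 h at 37 C; viability read as ATP content by CellTiter-Glo luminescence.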
Numbers without * were called inactive; u = inconclusive; x = no result shown; [ ] = remark or other dose. The full list was thinned out, with hits kept by preference. Unless noted, calls follow the shape of the dose curve; as a rule, active = well fitted curve in the direction sought with a large enough effect; inconclusive = small, poorly fitted or top-dose-only effect, or another doubt; inactive = no such curve, though single readings can be large; an effect the other way counts as inactive or inconclusive. Unless noted, % is scaled to controls: 0 for no effect and ±100 for the full control effect.

SMILES | DT40 TDP1 no CPT | IL1B secr inh | 12-LOX inh | HT1080-NT tox | HT1080 IDH1KD tx | TDP1 cell CPT
O=C1C(Cl)=C(NC(=O)c2ccccc2)C(=O)C(Cl)=C1NC(=O)c1ccccc1 | 2.59µM* | -99.1* | u | 10.3µM* | 8.2µM* | 1.3µM*
CC1CCN(c2nc(-c3ccncc3)nc3ccccc23)CC1 | u | -23.9 | u | u | u | u
Cc1ccc2oc([C@H]3CCN(Cc4ccc(C(=O)O)cc4)C3)nc2c1 | x | x | 69.1%[176 µM] | x | x | x
COCCNc1nc(NCCN2CCNC2=O)c2sccc2n1 | -4.7% | -71.1* | 0.3% | 9.6% | 22.6% | -21.3%
O=C1CCN(C(=O)Cc2cccc(F)c2)CCCOCCN1 | x | x | 55.9% | x | x | x
O=C(NCC#Cc1ccccc1)c1cnc(-c2ccccc2)nc1 | x | x | 30.2% | x | x | x
O=C(C[N+]12CCCc3cccc(c31)CCC2)c1ccc2ccc3cccc4ccc1c2c34 | 5.01µM* | x | x | x | x | 6.31µM*
CCOC(=O)N1CCN(Cc2nc3cc(NC(=O)CC(C)C)ccc3n2C(C)C)CC1 | 0.731µM* | x | 4.3% | x | x | 0.82µM*
COc1ccc(CCNC(=O)Cn2c(=O)n(Cc3ccco3)c(=O)c3ccc(Cl)cc32)cc1OC | 23.1µM* | -3.2 | 38.3% | 0.0% | 11.3% | u
O=C(NC(=S)Nc1cccc(Cl)c1N1CCOCC1)c1cccs1 | 25.9µM* | 2.2 | u | -5.7% | -1.7% | u
CCC(=O)Nc1ccc(S(=O)(=O)Nc2c(NC3CCCC3)c3ccccc3oc2=O)cc1 | x | x | -60.4% | x | x | x
Cc1ccc(-c2cnc(C(O)c3ccc(Cl)cc3C)[nH]2)cc1 (stereo not drawn) | u | -17.9 | -0.6% | -18.6% | -21.2% | 23.1µM*
CC(=O)Nc1ccc2nc(-c3ccncc3)[nH]c2c1 | -2.9% | -14.8 | 1.8% | 17.6% | 19.9% | -1.5%
Cc1nc2ccccc2n1/N=C/c1ccc([N+](=O)[O-])s1 | 5.17µM* | u | 4.2% | u | u | 3.66µM*
COc1ccccc1-c1nnc(C2CCN(S(=O)(=O)c3ccc(F)c(C)c3)CC2)o1 | u | x | 3.1% | x | x | 14.6µM*
CN1CCN(c2ncc3nc(CCc4ccccc4)c(=O)n(Cc4ccc(F)cc4)c3n2)CC1 | 14.6µM* | x | u | x | x | u
Cc1csc(NC(=O)c2sc3nc4c(c(C(F)(F)F)c3c2N)CCC4)n1 | x | x | -2.4%[57.4 µM] | x | x | x
CCOC(=O)c1ccc(P(=O)(c2ccccc2)c2ccccc2)cc1 | 23.1µM* | -8.2 | 1.4% | -10.4% | -11.6% | u
O=C(NCCc1ccccc1)Nc1cccc(Cl)c1 | u | -16.0 | 32.9% | -12.7% | -16.4% | 16.4µM*
Cc1ncc2n1C(=O)N(C1CCN(C(=O)NC3CCCC3)CC1)C2 | x | x | 35.1%[176 µM] | x | x | x
Brc1ccccc1CN1CCN(Cc2c[nH]c3ccccc23)CC1 | 1.46µM* | -103.1* | u | 7.31µM* | 23.1µM* | 0.517µM*
CC(C)(C)SCCNC(=O)c1ccc(Cl)c([N+](=O)[O-])c1 | 16.4µM* | u | -20.1% | 13.9% | 18.2% | u
Oc1ccc(-c2nc3ccccn3c2NCc2ccco2)cc1 | u | -0.6 | 0.1% | -10.2% | -1.5% | 4.9%
Cc1cc(C)cc(-n2c(C)cc(/C=N/NC(=O)CSc3ncccn3)c2C)c1 | u | 0.9 | -3.0% | u | u | 25.9µM*
CCOC(=O)c1ccc(NC(=O)C2CC2)cc1 | 6.51µM* | 0.0 | -20.7% | -22.5% | 1.9% | 8.2µM*
SMILES | DT40 TDP1 no CPT | IL1B secr inh | 12-LOX inh | HT1080-NT tox | HT1080 IDH1KD tx | TDP1 cell CPT
CCCS(=O)(=O)N1CCC(Oc2ccc(-c3noc(CC)n3)cc2)C1 (stereo not drawn) | x | x | -0.8% | x | x | x
CCc1ccccc1NC(=O)c1ccc2c(c1)nnn2C1CCCC1 | u | x | -0.7% | x | x | 25.9µM*
Cc1cccc(C(=O)Oc2ccc(C3(c4ccc(OC(=O)c5cccc(C)c5)cc4)OC(=O)c4ccccc43)cc2)c1 | x | x | 4.8% | x | x | x
COc1ccc(-c2noc(CCC(=O)N3CCN(c4ccccc4C)CC3)n2)cc1 | -16.9% | 34.0 | u | -1.8% | -4.4% | u
Cc1ccnc2c(O)cccc12 | 0.891µM* | x | x | x | x | 1.26µM*
O=C(COc1ccccc1)NCC1CCCO1 (stereo not drawn) | -1.6% | 12.7 | -1.5% | -6.3% | -0.5% | 0.5%
Cc1ccccc1CN(C)C(C(=O)NC1CC1)c1ccc(F)cc1 (stereo not drawn) | x | x | 24.1% | x | x | x
O=C(Cn1c(=O)n(Cc2ccccc2)c(=O)c2sc3ccccc3c21)Nc1ccc(F)cc1 | 14.6µM* | x | -31.9% | x | x | 14.6µM*
C[C@]1(CO)[C@H]2Cc3sc(NC(=O)c4cccc(F)c4)nc3[C@@H](CC(=O)N3CCCCC3)[C@]2(C)CC[C@H]1O | x | x | 2.5% | x | x | x
O=C1C2CCCN2C(=O)N1CCN1CCN(c2cccc(C(F)(F)F)c2)CC1 (stereo not drawn) | 8.2µM* | 56.4 | 0.0% | 11.8% | 14.9% | -3.8%
CC(C)OC(=O)/C(=C/c1ccc2c(c1)c1ccccc1n2C)NC(=O)c1ccccc1 | 10.3µM* | -1.5 | 2.1% | -0.7% | 0.5% | u
Cc1ccc(C)c(SCC(=O)NC(=O)NCc2ccccc2)c1 | -18.6% | -2.6 | -4.2% | -3.3% | -3.5% | -0.4%
CC(C)CNc1nc2c(c(=O)n(C)c(=O)n2C)n1Cc1ccc(F)cc1 | x | x | 19.3% | x | x | x
O=C(OCc1cccc(Cl)c1)c1cc([N+](=O)[O-])ccc1N1CCOCC1 | u | u | -19.3% | -22.6% | u | u
COc1ccc(NC(=O)CN(C)S(=O)(=O)c2ccc3c(c2)CCCN3C(C)=O)cc1Cl | 20.6µM* | x | -9.0% | x | x | u
Cc1cccc(-n2c(O)c(C=Nc3ccc4c(c3)OCO4)c3ccccc3c2=O)n1 | u | u | 0.0% | -0.2% | 6.2% | u
O=C(N/N=C/c1cccc([N+](=O)[O-])c1)c1cc(-c2ccc3c4c(cccc24)CC3)n[nH]1 | u | -3.4 | -3.1% | -19.5% | -8.2% | u
O=C(CN1C(=O)NC2(CCCC2)C1=O)Nc1nc(-c2ccc(F)cc2)cs1 | -20.9% | -23.0 | 17.7% | 1.9% | -14.8% | -18.8%
Cc1cc(F)ccc1C(O)c1ncc(-c2ccc(Cl)cc2)[nH]1 (stereo not drawn) | u | 0.0 | u | -20.2% | -22.9% | 0.5%
Cc1ccc2c(c1)N(C(=O)Cn1c(=O)n(CCC(C)C)c(=O)c3sccc31)CCO2 | x | x | -0.7% | x | x | x
Cc1ccc2nc(N/N=C/c3ccccc3F)nc(-c3ccccc3)c2c1 | u | -52.6* | -3.5% | 5.1% | -0.7% | u
CC(C)(C)c1ccc(-c2nnc3sc(COc4ccccc4)nn23)cc1 | x | x | 12.7% | x | x | x
O=C(NNC(=O)C1CCN(S(=O)(=O)c2ccccc2C(F)(F)F)CC1)c1ccccc1O | u | 8.1 | -3.3% | -17.2% | u | u

Compound activity deposited in PubChem by National Center for Advancing Translational Sciences (NCATS).
